The values that follow come from PubChem BioAssay (NCI).

What all share (assay): NCI-60 one-dose screen, 48 h (100 = growth as untreated, 0 = no growth, -100 = all killed)
Conditions in all cases: 10 µM unless noted

For test [1], the system named is NCI-H23 lung.
In test [2] the test system is NCI-H226 lung.
Test [3] concerns NCI-H322M lung.
For test [4], the system named is HOP-62 NSCLC.
Test [5] deals with NCI-H460 lung.
Test [6] deals with HOP-92 NSCLC.
Test [7] deals with NCI-H522 lung.
In test [8] the test system is A549/ATCC NSCLC.
In test [9] the test system is 786-0 renal.
Test [10] relates to COLO 205 colon.

Structures are written as SMILES. Compounds without any hit were thinned out: in the full panel of roughly 83,000, 20% have a hit.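 For each line, cells grew in 96-well plates with the test compound present at a single concentration for 48 hours.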 A number with no mark means an inactive call. The source made the active and inactive calls. Rule for the calls: active = growth percent below 10; inactive = the rest.

In the case of `C=C1C(=O)O[C@H]2[C@H]1CC/C(COC(=O)CCCCC(=O)OC/C1=C/CC[C@@]3(C)O[C@H]3[C@H]3OC(=O)C(=C)[C@@H]3CC1)=C\CC[C@@]1(C)O[C@@H]21`, the growth in test [1] is 65.2%; in test [2] it was 75.3%; in [3] it was 105%; in [4], 86.8%; in test [5], 99.3%; in [6], 61.1%. The growth in test [7] was -36.9% (active); in test [8] it was 94.9%; in test [9], 68%; in test [10], -18.9% (active).
For the compound `CCCCCCCCCCCCCC1=NCC[N+]1(CCO)Cc1ccccc1` (stereo not given), the growth is -67% (active) in test [1]; -30.2% (active) in test [2]; -6.75% (active) in [3]; -82.6% (active) in test [4]; -81.3% (active) in test [5]; -73.1% (active) in test [6]. Moreover, the growth was -82.6% (active) in test [7], -68.8% (active) in test [8], -80.5% (active) in test [9] and -75.5% (active) in test [10].
In the case of `CC1(c2ccccc2Cl)NC(=O)NC1=O` (stereo not given), the growth in test [1] is 95.2%; in [2], 98.6%; in test [3], 98.8%; in [4] it was 86.4%; in [5], 106%; in [6], 83.1%. Besides, the growth is 85% in test [7], 91.2% in test [8], 99.2% in [9] and 108% in [10].
Turning to `C=C1C(=O)O[C@H]2[C@H]1CC/C(COC(=O)NCc1nc3ccccc3[nH]1)=C\CC[C@@]1(C)O[C@@H]21`, the growth in test [1] was 87.2%; in [2], 88.4%; in [3] it was 112%; in test [4], 95%; in test [5], 102%; in test [6], 136%. Further, the growth in test [7] is -43.9% (active); in test [8] it was 94.6%; in [9] it was 101%; in test [10], 18.8%.
As for `CCC[S@@](=O)c1ccc2nc(NC(=O)OC)[nH]c2c1`, the growth in test [1] is 93.3%; in [2] it was 85.6%; in [3], 96%; in [4], 66.2%; in [5], 99.5%; in test [6] it was 84%. The growth in test [7] is 59.9%; in test [8], 65.7%; in test [9], 91.6%; in [10], 96.4%.
In the case of `O=C(Nc1nccs1)c1noc2ccccc12`, the growth is 91.9% in test [1]; 92.7% in [2]; 92% in [3]; 86.8% in test [4]; 96.6% in test [5]; 76.2% in test [6]. In addition, the growth in test [7] is 86.6%; in test [8] it was 95.7%; in test [9], 95.7%; in [10] it was 104%.
Turning to `Cc1ccn2c3c(c(C(=O)O)c2c1)C(=O)c1ccccc1C3=O`, the growth in [1] is 2.03% (active); in test [2], 114%; in [3] it was 6.55% (active); in test [4], 45.5%; in test [5] it was -22.4% (active); in test [6], 96.8%. In addition, the growth in [7] was 82.5%; in [8], -39.6% (active); in test [9] it was 84.2%; in test [10], 42.1%.
Take `Cc1cccc(C)c1NCc1nnc(-c2ccc(O)cc2)o1`: the growth was 91.1% in [1]; 95.5% in test [2]; 98.9% in test [3]; 111% in [4]; 96.9% in test [5]; 88.3% in test [6]. Besides, the growth in [7] is 97.1%; in test [8] it was 104%; in test [9] it was 102%; in [10], 97.3%.
For `O=C(CSC(=S)N1CCCCC1)Nc1ccccc1`, the growth in test [1] was 97.4%; in test [2] it was 94.5%; in [3], 101%; in test [4] it was 100%; in test [5] it was 104%; in [6] it was 99.6%. Moreover, the growth was 82.3% in test [7], 87.9% in [8], 97% in test [9] and 112% in test [10].
Consider `CCCCc1n(Cc2ccc3ccccc3c2)c2ccccc2[n+]1Cc1ccc2ccccc2c1`, for which the growth was -83.9% (active) in test [1]; -72.7% (active) in test [2]; -82.3% (active) in test [3]; -76.8% (active) in test [4]; -81.1% (active) in test [5]; -70.7% (active) in test [6]. The growth is -77.2% (active) in test [7], -72.3% (active) in [8], -80.1% (active) in test [9] and -66.9% (active) in [10].
For `COc1ccc(C2C(c3ccccc3)C(=O)N2c2cc(OC)c(OC)c(OC)c2)cc1I` (stereo not given), the growth in test [1] is 24.6%; in [2] it was 60.6%; in test [3], 42.9%; in test [4] it was 24.7%; in [5] it was 4.29% (active); in test [6], 42.5%. Further, the growth in test [7] was -9.3% (active); in [8], 16.9%; in test [9] it was 17.4%; in test [10], -64.3% (active).
Regarding `OCCNc1nc(NCCO)nc(Nc2ccc(C3=NN(c4ccc(Cl)cc4)C(c4ccc(Cl)cc4)C3)cc2)n1` (stereo not given), the growth was 70.4% in [1]; 104% in test [2]; 50.7% in test [3]; 47.2% in test [4]; 36.2% in test [5]; 81.9% in test [6]. Moreover, the growth was 63.9% in test [7], 50.9% in [8], 16.7% in [9] and 65.5% in test [10].
Regarding `COc1ccc2[nH]c(=O)c(/C=C/C(=O)c3ccccc3OC)cc2c1`, the growth was 21.3% in test [1]; 38.9% in [2]; 18.3% in test [3]; 8.67% (active) in test [4]; 1.79% (active) in test [5]; -12% (active) in test [6]. In addition, the growth is 3.93% (active) in [7], 10.4% in test [8], 8.21% (active) in test [9] and 20.4% in test [10].
On to `COc1cc2c(Nc3ccc(NC(=O)Nc4ccc(Cl)c(C(F)(F)F)c4)c(Cl)c3)ncnc2cc1OCCCN1CCN(C)CC1`, for which the growth was 17.2% in [1]; 73.9% in [2]; 11.3% in [3]; -15% (active) in test [4]; -70.4% (active) in [5]; 27% in test [6]. For the same compound, the growth in [7] is -60.4% (active); in test [8] it was 20.8%; in test [9], 6.31% (active); in [10], -43.2% (active).
Take `Nc1cccc(C(=O)Nc2ccc3c(O)c(N=Nc4ccc(N=Nc5ccc(S(=O)(=O)O)cc5)cc4)c(S(=O)(=O)O)cc3c2)c1`: the growth in test [1] is 104%; in test [2] it was 109%; in test [3] it was 94.5%; in test [4] it was 96%; in [5] it was 106%; in test [6], 97.7%. Moreover, the growth in test [7] is 84.5%; in test [8], 97.5%; in [9], 98.1%; in test [10], 121%.
`CCOc1ccc(C2N(c3cc(OC)c(OC)c(OC)c3)C(=O)C2(F)F)cc1` (stereo not given): the growth in test [1] was 33.6%; in [2] it was 71%; in test [3] it was 67.2%; in test [4], 40.8%; in test [5], 12.7%; in [6], 55.6%. In addition, the growth in [7] was 19.3%; in test [8] it was 33.6%; in test [9], 64.7%; in test [10] it was 10.8%.
In the case of `CNS(=O)(=O)c1cccc(-c2ccc3c4c(n(C)c(=O)c3c2)-c2ccccc2C4=O)c1`, the growth in [1] is 43.9%; in [2] it was 33.1%; in test [3], 92.8%; in test [4] it was 22.2%; in [5], 7.51% (active); in [6] it was 61.2%. The growth is 49.3% in test [7], 24% in [8], 25.3% in test [9] and 66.5% in test [10].
Take `N#CC1(C#N)C2=C(CCCC2)NC(c2c(F)cccc2Cl)C1(C#N)C#N` (stereo not given): the growth in test [1] was 82%; in [2] it was 92.1%; in test [3], 91.1%; in [4], 72.1%; in [5], 95.1%; in test [6] it was 42.9%. For the same compound, the growth in test [7] is -14.1% (active); in test [8], 92.6%; in [9], 88.7%; in test [10], 91.4%.
As for `CCCNc1nc(C)[nH]c(=O)c1S`, the growth is 102% in test [1]; 122% in test [2]; 85.3% in test [3]; 119% in test [4]; 111% in test [5]; -2.9% (active) in test [6]. The growth in test [7] was 91%; in [8], 110%; in test [9], 110%; in [10], 115%.
For `COC(=O)c1ccc(NC(=O)CSc2nc(-c3ccc(F)cc3)nc3ccccc23)cc1`, the growth in [1] was 81.7%; in test [2], 87.4%; in test [3], 89.5%; in [4] it was 75.5%; in test [5] it was 60.7%; in test [6], 77.7%. The growth in [7] is 76.9%; in test [8], 86.1%; in test [9], 105%; in test [10], 93.8%.
Take `COc1ccc(-c2cc(-c3nnc(SCC(=O)Nc4ccc(/C(C)=N\O)cc4)o3)c3ccccc3n2)cc1`: the growth in [1] was 99.5%; in test [2] it was 96.3%; in test [3], 113%; in [4] it was 99.3%; in [5] it was 105%; in test [6] it was 109%. The growth in test [7] was 87%; in [8], 100%; in test [9], 95.5%; in [10], 118%.
Take `C=C1C(=O)O[C@H]2[C@H]1CC/C(COC(=O)CCCCCCC(=O)OC/C1=C/CC[C@@]3(C)O[C@H]3[C@H]3OC(=O)C(=C)[C@@H]3CC1)=C\CC[C@@]1(C)O[C@@H]21`: the growth in test [1] is 25.1%; in [2], 65.2%; in [3], 99.5%; in test [4], 83.6%; in test [5], 77.7%; in test [6], 34%. Moreover, the growth in [7] was -81% (active); in test [8] it was 97.2%; in test [9], 20.9%; in [10], -64.6% (active).
As to `NC(=O)c1ccc(C2C3=C(CCCC3=O)OC3=C2C(=O)c2ccccc2C3=O)cc1` (stereo not given), the growth in [1] was -34.7% (active); in test [2], 113%; in test [3], 104%; in test [4] it was 23.6%; in [5], 7.97% (active); in test [6] it was 71.2%. Further, the growth in test [7] is -26.5% (active); in [8], 26.7%; in [9], 94.8%; in test [10], -1.47% (active).
In the case of `COc1ccc(C(=O)c2cc(F)c(F)c(OC)c2F)cc1OC(=O)CCl`, the growth in test [1] is 58.3%; in [2], 105%; in [3], 75.8%; in test [4], 39%; in test [5], 20.5%; in test [6], 52.9%. For the same compound, the growth in [7] is 30.6%; in test [8], 53.8%; in test [9], 89.6%; in [10], 108%.
Take `C=C(C)[C@@H]1CC[C@]2(C(=O)OCCOCCOCC[P+](c3ccccc3)(c3ccccc3)c3ccccc3)CC[C@]3(C)[C@H](CC[C@@H]4[C@@]5(C)CC[C@H](OC(=O)C(Cl)Cl)C(C)(C)[C@@H]5CC[C@]43C)[C@@H]12`: the growth in [1] was 0.446% (active); in test [2] it was -2.33% (active); in [3], 21%; in [4] it was 11%; in [5] it was -13.3% (active); in test [6], -67.5% (active). For the same compound, the growth was -24.4% (active) in [7], 6.87% (active) in test [8], -85.1% (active) in [9] and -83.7% (active) in [10].
As to `COc1cccc(NC(=O)Nc2ccc(Nc3ncnc4[nH]c(C)c(C)c34)cc2)c1`, the growth in test [1] is 111%; in test [2], 101%; in [3], 114%; in [4], 103%; in test [5], 102%; in [6] it was 104%. For the same compound, the growth in [7] was 90.8%; in test [8] it was 92.7%; in test [9], 113%; in test [10], 112%.
